# High-throughput results (PubChem BioAssay)
# Shiga toxin inh = blocks Shiga toxin action in Vero cells. inhibition, % at 38.7 µM. actives 9.2% (n = 290,000). Vero cells, Shiga toxin protein synthesis inhibition reporter. AID 2315; in the data active = inhibition mostly above about 28%, no sharp cut-off; inactive = mostly below about 43%; note: 0% is about no effect
# FMDV antiviral = antivirals against foot and mouth disease virus | FMDV antiviral cell-based qHTS | Potency, µM (top dose mostly 57.9 µM), for inactives: at the top dose activity change, negative = inhibition, most hits filed as inhibitors | actives 1.2% (n = 410,000); calls by dose curve; tested in HEK293T cells; note: read-out not given here; potency is the fitted concentration of half-maximal effect; % is set by controls: 0 for no effect and ±100 for the full control effect; nearly all actives have a fitted effect of over 45% in size
# HCV inh = blocks hepatitis C virus | Huh7.5.1 HCVcc-Cre infection, luciferase reporter, 44 h | Potency, µM (series often up to 41.8 µM), for the others: at the top dose activity change, negative = inhibition, actives largely listed as inhibitors | AID 651820 | actives 3.4% (n = 340,000); active = well fitted inhibition curve with a large enough effect; inconclusive = small, poorly fitted or top-dose-only effect, or another doubt; inactive = no such curve, though single readings can be large or run the other way; note: potency is the fitted concentration of half-maximal effect; % is set by controls: 0 for no effect and ±100 for the full control effect
#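 Compounds are dispensed onto cells plated 4 h earlier at 1,000 per well, with HCVcc-Cre virus (about 0.5 moi) added next. Following 44 h of culture, luminescent signal is measured for 15 sec after 15 min with substrate at room temperature.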
# Lassa entry inh = blocks Lassa virus binding to or entry into cells; AID 540256; actives 1.2% (n = 300,000); Potency, µM (top dose mostly 37.9 µM), for inactives: top-dose activity change, negative = inhibition, hits mostly inhibitors; Lassa virus pseudotype entry inhibition, cell reporter; calls by dose curve; tested in HEK293 cells; note: potency is the fitted concentration of half-maximal effect; % is set by controls: 0 for no effect and ±100 for the full control effect; nearly all actives have a fitted effect of over 50% in size
# CHX counter = counter-screen for Shiga toxin inhibitors: cycloheximide protein synthesis inhibition | actives 12% (n = 300,000) | AID 2314 | cell reporter, cycloheximide protein synthesis inhibition counterscreen | max response, %; in the data active = max response mostly above about 13%, no sharp cut-off; inactive = mostly below about 14%; note: read at 38.3 µM for the half of the compounds with a filed dose; 0% is about no effect
# Marburg entry inh = Marburg virus entry inhibition | AID 540276 | Marburg virus pseudotyped entry inhibition, cell reporter | Potency, µM (doses to about 37.8 µM), for the others: at the top dose activity change, negative = inhibition, actives largely listed as inhibitors | actives 1.8% (n = 300,000); calls by dose curve; tested in HEK293 cells; note: potency is the fitted concentration of half-maximal effect; % is set by controls: 0 for no effect and ±100 for the full control effect
# Active calls of the source: *; ? = inconclusive; · = no result given; [ ] = remark or other dose. This is a sample that favours compounds with a hit; in the whole collection about 13% have one here.
SMILES,Shiga toxin inh,FMDV antiviral,HCV inh,Lassa entry inh,CHX counter,Marburg entry inh
O=C(Nc1cccc(S(=O)(=O)N2CCCCCC2)c1)c1ccc(=O)[nH]c1,·,-9.8%,-1.8%,·,·,·
Cc1ccc(C(=O)Cn2nc(C)c([N+](=O)[O-])c2C)c(C)c1,56.7*,23.3%,-15.2%,-12.3%,19.6*,9.8%
S=c1[nH]ncn1/N=C/c1ccc(N2CCOCC2)cc1,32.3*,-13.6%,5.0%,-26.0%,25.9*,-10.6%
CC(C)c1ccc(N2C=Nc3ccc(C(C)C)cc3C2)cc1,51.6*,?,?,?,18.8*,?
COc1cc(/C=C(\C#N)C(=O)Nc2ccc3c(c2)OCCO3)ccc1O,51.1*,12.5%,?,·,33.0*,·
COC(=O)C[C@H]1C=C[C@@H](NC(=O)Nc2cccc(OC)c2)[C@@H](CO)O1,·,-12.7%,·,·,·,·
O=C1C2CCCN2C(c2ccccc2)N1c1ccc(F)cc1 (stereo unspecified),6.8,-20.3%,18.1%,·,-2.7,1.0%
CCNc1nc(NCC)n2c(SCC(=O)Nc3ccc(Br)cc3F)nnc2n1,·,-22.1%,?,-0.2%,·,8.7%
C#CCOCCOCCOCCNc1nc(N2CCN(C(=O)[C@H](CCCCN)n3cc([C@@H](N)C(C)CC)nn3)CC2)nc(N2CCN(C(=O)[C@H](Cc3ccc(O)cc3)n3cc([C@@H](N)CC(C)C)nn3)CC2)n1 (stereo partly specified),-11.7,-18.8%,26.0%,·,-2.8,·
CC(=O)C1(C)CCC2C3C=C(C)C4=CC(=O)CCC4(C)C3CCC21C (stereo unspecified),·,-7.5%,?,?,·,11.2µM*
CC(=O)Nc1cccc(-c2ccnc3c2CC(C(=O)Nc2ccc4c(c2)OCO4)O3)c1 (stereo unspecified),·,0.0%,·,·,·,·
COCC1CCN(C(=O)c2cc(COc3cc(C)c(Cl)c(C)c3)on2)C1 (stereo unspecified),45.3*,-6.4%,-6.9%,·,72.4*,·
CCC(=O)Nc1nc2ccccc2n1Cc1ccc(Cl)cc1,45.4,?,?,?,-1.9,11.6µM*
COc1ccc(/C=N/Nc2ccc([N+](=O)[O-])cc2)cc1Cn1cc([N+](=O)[O-])cn1,43.0,?,?,-16.4%,11.3*,4.7%
CCCNC(=O)c1ccc(COc2ccc(CCC)cc2OC)o1,17.4,?,?,6.31µM*,8.9,-0.3%[46.1 µM]
O=C(NNC(=S)NC(=O)c1cccc([N+](=O)[O-])c1)c1ccc(O)cc1,53.3*,-10.3%,-28.8%,19.7%,31.9*,15.1%
COc1ccc(C2=NO[C@@H]3C(=O)N(c4ccc5c(c4)OCCO5)C(=O)[C@H]23)cc1OC,47.9*,?,5.4%,18.1%,37.6*,-0.9%
Cc1cc(C)nc(NC(=O)c2ccccc2O)n1,5.2,3.2%,15.0%,·,4.1,·
CC1CCN(CCCC(=O)c2ccc(F)cc2)CC1,-1.6,-17.7%,·,·,-1.5,·
Cc1c(O)ccc(NC(=O)/C=C/c2ccccc2)c1C,47.7*,13.7%,7.2%,0.0%,12.4,16.2%[46.1 µM]
COc1ccc(NC(=O)COc2ccc(-c3nn(C)c(=O)c4ccccc34)cc2)cc1,-10.3,-14.3%,-23.4%,-6.0%[46.1 µM],-1.5,?
CC(C)Oc1ccc(/C(O)=C2/C(=O)C(=O)N(Cc3cccnc3)C2c2ccco2)cc1 (stereo unspecified),72.4*,14.3%,?,4.2%,62.0*,17.0%[46.1 µM]
COc1cccc(C(O)c2ncc(-c3ccccc3OC)[nH]2)c1 (stereo unspecified),·,-3.8%,·,·,·,·
Cc1ccc(C2CCN(C(=O)Nc3ccccc3)C2)cc1 (stereo unspecified),149.7*,-45.2%,?,-18.4%,39.1*,12.4%
Cc1ccc(S(=O)(=O)CCC(=O)c2ccc(F)cc2)cc1,-8.8,?,14.2%,16.3%[46.1 µM],-0.2,?
SMILES,Shiga toxin inh,FMDV antiviral,HCV inh,Lassa entry inh,CHX counter,Marburg entry inh
COc1ccc(N(C(=O)c2ccco2)C(C(=O)NC2CCCC2)c2ccncc2)cc1OC (stereo unspecified),-13.9,13.0%,5.2%,1.4%,-2.9,-15.6%[46.1 µM]
CCn1cc(SCC(=O)N2CCc3ccccc32)c2ccccc21,53.9*,17.8%,?,·,26.9*,·
COc1ccc(CNC(=O)Cn2cccc2C(=O)c2ccccc2C)cc1,59.6*,7.2%,5.9%,-14.6%[46.1 µM],71.3*,?
COc1ccccc1NS(=O)(=O)c1cccc(NC(=O)Nc2ccc(Cl)cc2)c1,21.7,?,?,6.31µM*,1.2,?
CCn1c2ccccc2c2cc(NC(=O)COc3ccccc3OC)ccc21,-4.8,0.0%,?,?,-2.9,?
COC(=O)[C@@]1(Cc2ccc(OC)cc2)[C@H]2c3cc(C(=O)N(C)C)n(C[C@H](O)CO)c3C[C@H]2CN1C(=O)c1ccccc1,-1.7,-4.5%,2.9%[8.37 µM],3.5%,-3.2,28.1%
O=C(N/N=C\c1ccc(Cl)cc1)c1sccc1-n1cccc1,70.3*,-9.4%,7.7%,-9.5%,32.5*,?
C[C@@H](C(=O)N=c1sc2ccccc2n1C)N1C(=O)C2CC=CCC2C1=O (stereo partly specified),·,?,-17.1%,?,·,-13.4%[46.1 µM]
COc1cccc(C2(CSc3nnc(-c4cc(OC)c(OC)c(OC)c4)o3)OCCO2)c1,-22.9,?,?,11.2µM*,-4.4,-16.4%
Cc1ccc(C(=O)NCCc2csc(-c3cccnc3)n2)cc1,66.6*,5.7%,-8.2%,·,20.0*,·
S=c1[nH]nc(Cc2ccc(Cl)cc2)n1-c1ccc2c(c1)OCCO2,-3.1,4.1%,1.0%,·,-2.9,·
Cc1ccc(-c2onc3ccc(Br)cc23)cc1,-3.8,-7.7%,?,8.1%[46.1 µM],10.8,17.9%[46.1 µM]
CCCCN(C)C(=O)c1cc2cc3ccc(OC)cc3nc2s1,56.6*,-50.7%,11.2µM*,?,25.1*,10.3µM*
CCN(CC)S(=O)(=O)c1ccc(OC)c(NC(=S)Nc2cccc(C)c2C)c1,-13.8,6.7%,0.3%,-5.0%,24.0*,2.8%
COC(=O)CCc1sc(NC2CCCCC2)nc1-c1ccc(OC)cc1,35.8,19.1%,24.4%,-5.4%,25.0*,?
COc1cccc(C2c3c(-c4ccccc4O)n[nH]c3C(=O)N2Cc2ccco2)c1 (stereo unspecified),1.1,-8.1%,15.4%,·,-2.3,·
O=C(N/N=C/c1ccccc1OC(=O)c1ccc2c(c1)OCO2)c1ccccc1,64.1*,28.4%,23.4%,?,20.6*,-0.2%
O=C(/C=C1\SC(=O)N(CC(=O)Nc2ccc(Cl)cc2)C1=O)Nc1ccc(F)cc1,-1.3,0.0%,-7.0%,22.9%,0.2,-22.2%
N=C(N)SCc1ccccn1,3.5,-9.9%,?,-24.4%,7.3,?
COC(=O)Nc1ccc(Oc2ccccc2)cc1,23.9,19.0%,3.1%,-0.8%,9.6*,6.3%
O=C(N/N=C/c1ccco1)Nc1ccccc1,102.0*,52.3%,-3.2%,?,29.3*,?
O=C(CSc1ccc(F)cc1)NCC1(N2CCOCC2)CCCCC1,·,-25.1%,?,14.8%,·,-12.4%
CCC(=O)c1ccc(OCC(=O)O)cc1,35.1,-29.1%,13.3%,-13.5%,-2.6,-3.2%
CCOC(=O)c1c(NC(=O)C2C3CCC(O3)C2C(=O)O)sc(C)c1-c1ccc(C)cc1 (stereo unspecified),13.2,0.0%,-17.1%,-19.1%,3.6,-1.7%
Cc1cccc(Cn2ccc(NC(=O)c3ccc4c(c3)OCO4)n2)c1,73.7*,3.5%,7.9%,12.7%,28.0*,?
Cc1cc(Br)cn2c(Cc3cccc(Cl)c3)c(-c3ccco3)nc12,·,-17.9%,·,·,·,·
COc1ccc(CNC(=O)[C@H](C)NC(=O)C2CCN(C(=O)[C@@H](N)Cc3ccccc3)CC2)cc1,0.7,-6.1%,?,·,-2.7,·
